From PubChem
Cruzain Triton – qHTS Assay for Promiscuous and Specific Inhibitors of Cruzain (with detergent); purified cruzain, Z-FR-AMC fluorescence, 0.01% Triton; Potency, µM, without a hit: max response, negative = inhibition, actives largely listed as inhibitors; 200,000 tested, 0.43% active; Cruzipain (Trypanosoma cruzi), P25779;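 note: plate controls were neutral wells for no effect and buffer without enzyme for full effect; nearly all actives have a fitted effect of over 40% in size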
Target sequence (P25779 123-467 limits assumed): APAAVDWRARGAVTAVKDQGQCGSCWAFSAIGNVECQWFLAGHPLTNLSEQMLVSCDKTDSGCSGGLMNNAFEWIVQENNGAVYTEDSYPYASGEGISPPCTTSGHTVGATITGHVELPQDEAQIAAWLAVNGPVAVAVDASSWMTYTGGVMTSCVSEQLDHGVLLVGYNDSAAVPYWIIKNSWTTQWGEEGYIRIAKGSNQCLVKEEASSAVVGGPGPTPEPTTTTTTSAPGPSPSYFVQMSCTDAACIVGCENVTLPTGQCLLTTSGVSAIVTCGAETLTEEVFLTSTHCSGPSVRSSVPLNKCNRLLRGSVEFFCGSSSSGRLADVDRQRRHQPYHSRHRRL
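Enzyme 1.5 nM, Z-FR-AMC 2 uM, NaOAc 100 mM pH 5.5, DTT 5 mM, Triton X-100 0.01%; 15 min RT compound preincubation; kinetic ex360/em450, 60 s delta.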
Cruzain inh noDet – qHTS Assay for Promiscuous and Specific Inhibitors of Cruzain (without detergent) | Cruzipain (Trypanosoma cruzi), P25779 | purified cruzain, Z-FR-AMC fluorescence, no detergent | Potency, µM, for inactives: max response, negative = inhibition, actives largely listed as inhibitors | 200,000 tested, 2.3% active;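 note: plate controls were enzyme without inhibitor for no effect and buffer without enzyme for full effect; nearly all actives have a fitted effect of over 40% in size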
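Purified cruzain at 1.5 nM, pre-incubated 15 min with compound at room temperature in 100 mM sodium acetate pH 5.5, 5 mM DTT, 0.00005% Triton X-100. Reaction started with 2 uM Z-FR-AMC; AMC fluorescence increase over 60 s gives rate.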
The depositor's hits bear a star; u = inconclusive. Compounds with a hit are over-represented: about 2.4% of the library has one in this group of screens. Calls come from the whole dose curve; as a rule, active = well fitted curve in the direction sought with a large enough effect; inconclusive = small, poorly fitted or top-dose-only effect, or another doubt; inactive = no such curve, though single readings can be large; an effect the other way counts as inactive or inconclusive. Potency is the fitted concentration of half-maximal effect.

SMILES | Cruzain Triton | Cruzain inh noDet
Cc1ccc(CN2C(=O)C3(c4ccccc42)N(c2cccc(F)c2)C(=O)CS3(=O)=O)cc1 (stereo not given) | -5% | 1.6µM*
CC(Oc1ccc(-c2ccccc2)c(F)c1)c1ccn(S(=O)(=O)c2ccc(Cl)cc2)n1 (stereo not given) | 11% | u
Cc1cc(C)cc(NS(=O)(=O)c2ccc(NC(=S)Nc3ccccc3)cc2)c1 | -8% | 24%
COc1ccc(N(CC(=O)N/N=C/c2ccc(-c3ccc([N+](=O)[O-])cc3)o2)S(=O)(=O)c2ccc(C)cc2)cc1 | 0% | 4µM*
CSc1nccc(-c2nn(-c3ccc(C)cc3)ccc2=O)n1 | -1% | 2%
Cc1ccc(S(=O)(=O)N2CCCc3cc(NS(=O)(=O)c4cccc(Cl)c4)ccc32)cc1 | -2% | 25µM*
Cc1ccc(C)c(NC(=O)CSc2nc(-c3ccccc3)c(C#N)c(=O)[nH]2)c1 | -3% | 2%
CCCCCCNC(=O)CC(c1ccccc1)c1cc(Br)ccc1O (stereo not given) | -3% | -11%
C/C(CC(=O)Nc1ccc(C)c(Cl)c1)=N\NC(=O)Cc1ccccc1 | -3% | 11%
CCS(=O)(=O)N1Cc2ccccc2CC1C(=O)Nc1nnc(SCc2c(Cl)cccc2Cl)s1 (stereo not given) | -1% | 7.9µM*
COc1cccc(Nc2nc(NCC3CCCO3)c3ccccc3n2)c1 (stereo not given) | 14µM* | 13µM*
CCn1c2ccccc2c2cc(NC(=O)c3ccc(C)c([N+](=O)[O-])c3)ccc21 | -3% | 25µM*
Cc1noc(/C=C/c2cccs2)c1S(=O)(=O)N1CCC(C(=O)Nc2ccc(F)c(Cl)c2)CC1 | -2% | u
Nc1nc(NCC2CCC(CNS(=O)(=O)c3cccc4ccccc34)CC2)nc2ccccc12 (stereo not given) | -7% | u
CNc1ncnc2c1cnn2-c1ccc(C)c(C)c1 | 0% | -2%
Cc1cc(-c2ccccc2)nc2[nH]n(-c3ccccc3)c(=O)c12 | -3% | 5%
O=C(Nc1ccc(Cl)cc1)Nc1nnc(CSCc2ccc(Cl)cc2)s1 | 1% | 5µM*
Cc1cc2ccccc2n1CCNC(=O)C1CCCC1 | 4% | -6%
COc1cccc(CNC(=O)C2CCCN(c3nn4c(=O)cc(C)nc4s3)C2)c1 (stereo not given) | 2% | -7%
COc1ccc(OC)c(N2Cc3cc(C)c(C)cc3C2)c1 | 1% | 16µM*
FC(F)(F)c1cccc(-c2ccc(-c3csnn3)o2)c1 | -7% | -2%
CCN(CC)c1cc(C)c2cc(NC(=O)c3cc(OC)cc(OC)c3)ccc2n1 | -8% | 2%
CN(C)CCNC(=O)C1CCCNC1=O (stereo not given) | 2% | -5%
Cc1ccc(/C=C/C(=O)Nc2sc3c(c2C#N)CCCC3)o1 | -5% | 7.9µM*
COc1ccccc1CNc1nc(-c2ccc(C(=O)N(C)C)cc2)nc2ccccc12 | -5% | -4%
SMILES | Cruzain Triton | Cruzain inh noDet
COc1ccc(C(=O)NCC(=O)OCC(=O)Nc2cc(OC)ccc2OC)cc1 | u | -18%
Cc1csc2nc(-c3cccc(NS(C)(=O)=O)c3)cn12 | -1% | -6%
CN(C)C1C(=O)C(C(N)=O)=C(O)[C@@]2(O)C(=O)C3=C(O)c4c(O)cccc4[C@@](C)(O)C3CC12 (stereo not given in full) | 4% | 12%
COc1ccccc1-n1c(SCC(=O)c2ccc(O)cc2O)nc2cc([N+](=O)[O-])ccc21 | -2% | 13µM*
Cc1cccc(N(C)S(=O)(=O)c2nnc(NC(=O)c3cccs3)s2)c1 | -1% | 0%
C/C(CC(=O)Nc1ccc(OCc2ccccc2)cc1)=N\NC(=O)C(=O)Nc1ccc(C)c(Cl)c1 | 1% | 7.9µM*
COc1ccc(-n2nc(C(=O)c3cccs3)cc(-c3nc4ccccc4[nH]3)c2=N)cc1 | -12% | 3%
COC(=O)CSc1nnc([C@H](CC(C)C)NC(=O)OC(C)(C)C)o1 | u | -24%
O=C(c1cccc(Cl)c1)n1nc(-c2ccco2)nc1NCc1cccs1 | -4% | -16%
CC1CCC(N2CC(=O)N(C3CCCC3)C(c3ccc(Cl)cc3)C2=O)CC1 (stereo not given) | 1% | -13%
O=C(COc1ccc2ccccc2c1)NCCNC(=O)COc1ccc2ccccc2c1 | 7% | 25µM*
COc1cccc(-c2ccc3c(N)c(C(=O)c4ccc(Cl)cc4)sc3n2)c1 | -5% | 7.9µM*
CC(=O)N1CCN(c2ccc(NC(=O)c3ccc(N4CCCC4)c([N+](=O)[O-])c3)cc2Cl)CC1 | 1% | 13%
O=[N+]([O-])c1cc(/C=N\Nc2nccs2)ccc1O | 18µM* | 32µM*
CCOC(=O)c1sc(NC(=O)CSc2nc3c(c(=O)n2-c2ccc(F)cc2)SCC3)c(C(=O)OCC)c1C | -3% | 25µM*
NNc1nc(Nc2ccccc2)nc(N2CCCCC2)n1 | -11% | 13µM*
